In PubChem BioAssay (Tox21):
Several values for one entry are separate records, joined by “and”; a condition that tells them apart may be missing. Identical values can stand only once. Records with an inconclusive call do not appear. Where a call stands in place of a potency, no number is given. More than one record can exist for a structure, and the calls need not agree. Activity calls are given as the source filed them. Unless noted, calls come from the whole dose curve; as a rule, active = well fitted curve in the direction sought with a large enough effect in the repeat runs; inconclusive = weak or mixed curves; inactive = no such curve, though single readings can be large; an effect the other way counts as inactive or inconclusive.

Experiments:
[1] = molecular target: Thyrotropin receptor (Homo sapiens) (UniProt P16473); assay: qHTS assay to identify small molecule agonists of the thyroid stimulating hormone receptor (TSHR) signaling pathway (AID 1224843; calls by dose curve; note: nearly all actives have a fitted effect of over 45% in size); conditions: TSHR-HEK293 cells, cAMP HTRF, agonist mode, 30 min; series mostly up to 92.4 µM
How it was run: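 Cell line HEK293 with TSHR; density 800/well. Exposure 30 min RT. Readout HTRF cAMP (cAMP-d2/anti-cAMP-cryptate), 1 h RT before reading.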

[2] = qHTS assay to identify small molecule agonists of H2AX (AID 1224845; active = well fitted activation curve with a large enough effect in the signal ratio in the repeat runs, not every such curve was filed as active; the % refers to the signal ratio); conditions: CHO-K1 phospho-H2AX Ser139 HTRF, 3 h; series mostly up to 154 µM
How it was run: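 Wild-type CHO-K1 cells plated overnight, then exposed 3 hr at 37C to compounds at 15 concentrations (0.76% DMSO). Lysed, then HTRF anti-pH2AX(S139)-cryptate/anti-H2AX-d2 detection after 24 hr at room temperature; emissions 665 and 620 nm.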

[3] = qHTS assay to identify small molecule agonists of the hypoxia (HIF-1) signaling pathway (AID 1224846; active = well fitted activation curve with a large enough effect in the signal ratio in the repeat runs, not every such curve was filed as active; the % refers to the signal ratio); conditions: HRE-bla ME-180 cells, beta-lactamase ratio, 17 h; series mostly up to 76.8 µM
How it was run: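 A low-serum medium (0.5% dialyzed FBS) holding 2,000 HRE-bla ME-180 cells per well is preincubated for 5 hrs, dosed with compounds by pintool, and kept a further 17 hrs at 37C, 5% CO2 before CCF4-AM FRET detection of beta-lactamase.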

[4] = qHTS assay to identify small molecule agonists of H2AX - cell viability counter screen (AID 1224847; calls by dose curve; note: top concentration of the series differs between compounds; nearly all actives have a fitted effect of over 30% in size); conditions: CHO-K1 viability, CellTiter-Glo luminescence, 3 h; series mostly up to 154 µM
How it was run: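 CHO-K1 cells plated overnight at 37C, then exposed 3 h at 37C to compounds at 15 concentrations (0.76% DMSO final). Viability by CellTiter-Glo luminescence after 30 min at room temperature.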

[5] = qHTS RealTime-Glo MT Cell Viability Assay in HepG2 cells - 24 hour (AID 1224867); conditions: RealTime-Glo luminescence; series mostly up to 76.8 µM; note: nearly all actives have a fitted effect of over 50% in size
How it was run: (§1)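 Compound treatment began 5 h after plating HepG2 cells (600/well) with NanoLuc luciferase and prosubstrate. Plates stayed at 37 C for 40 h; luminescence was captured at six time points, 0 h through 40 h.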

[6] = qHTS RealTime-Glo MT Cell Viability Assay in HEK293 cells - 32 hour (AID 1224868); conditions: RealTime-Glo luminescence; series mostly up to 76.8 µM; note: top concentration of the series differs between compounds; nearly all actives have a fitted effect of over 50% in size
How it was run: (§2)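 Quantitative high-throughput screen of the Tox21 10K library in HEK293: cells and RealTime-Glo reagents plated together, compound added at 5 h, luminescence monitored through 40 h at 37 C.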

[7] = A CellTox Green Cytotoxicity Assay to monitor cytotoxicity in HEK293 cells - 0 hour (AID 1224869); conditions: CellTox Green fluorescence; series mostly up to 76.8 µM; note: nearly all actives have a fitted effect of over 50% in size
How it was run: (§3)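 Fluorescence intensity, read at 0, 8, 16, 24, 32 and 40 h of compound treatment, reflected dye binding to DNA of dead HEK293 cells; compounds (23 nL, DMSO) were added 5 h after plating cells with reagent.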

[8] = qHTS RealTime-Glo MT Cell Viability Assay in HepG2 cells - 40 hour (AID 1224870); conditions: RealTime-Glo luminescence; series mostly up to 76.8 µM; note: nearly all actives have a fitted effect of over 50% in size
How it was run: (§4)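 HepG2 cells mixed with RealTime-Glo MT reagents (NanoLuc plus cell-permeant prosubstrate) were seeded at 600 cells/well, incubated 5 h at 37 C/5% CO2, then pinned with compounds in DMSO; nonlytic luminescence tracked viability during 40 h treatment.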

[9] = A CellTox Green Cytotoxicity Assay to monitor cytotoxicity in HEK293 cells - 40 hour (AID 1224871); conditions: CellTox Green fluorescence; series mostly up to 76.8 µM; note: nearly all actives have a fitted effect of over 45% in size; note: potency is the fitted concentration of half-maximal effect
How it was run: as §3

[10] = qHTS RealTime-Glo MT Cell Viability Assay in HEK293 cells - 16 hour (AID 1224872); conditions: RealTime-Glo luminescence; series mostly up to 76.8 µM
How it was run: as §2

[11] = qHTS RealTime-Glo MT Cell Viability Assay in HepG2 cells - 8 hour (AID 1224873); conditions: RealTime-Glo luminescence; series mostly up to 76.8 µM; note: nearly all actives have a fitted effect of over 55% in size
How it was run: as §4

[12] = A CellTox Green Cytotoxicity Assay to monitor cytotoxicity in HEK293 cells - 24 hour (AID 1224875); conditions: CellTox Green fluorescence; series mostly up to 76.8 µM; note: nearly all actives have a fitted effect of over 45% in size
How it was run: as §3

[13] = A CellTox Green Cytotoxicity Assay to monitor cytotoxicity in HepG2 cells - 16 hour (AID 1224876); conditions: CellTox Green fluorescence; series mostly up to 76.8 µM; note: nearly all actives have a fitted effect of over 45% in size
How it was run: (§5)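 Using 1536-well format, dye-containing HepG2 suspension was seeded, allowed 5 h at 37 C/5% CO2, dosed by pintool with compounds, positive and negative controls, and imaged for fluorescence across 40 h.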

[14] = A CellTox Green Cytotoxicity Assay to monitor cytotoxicity in HepG2 cells - 24 hour (AID 1224878); conditions: CellTox Green fluorescence; series mostly up to 76.8 µM; note: nearly all actives have a fitted effect of over 45% in size; note: potency is the fitted concentration of half-maximal effect
How it was run: as §5

[15] = A CellTox Green Cytotoxicity Assay to monitor cytotoxicity in HepG2 cells - 40 hour (AID 1224879); conditions: CellTox Green fluorescence; series mostly up to 76.8 µM; note: nearly all actives have a fitted effect of over 40% in size; note: potency is the fitted concentration of half-maximal effect
How it was run: as §5

[16] = qHTS assay to identify small molecule antagonists of the estrogen related receptor (ERR) signaling pathway from Tox21 library (AID 1224848); conditions: ERR reporter cell line, luciferase antagonist mode, 18 h; series mostly up to 92.4 µM; note: nearly all actives have a fitted effect of over 50% in size
How it was run: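 Screening used an ERR reporter line supplied by NTP, exposed for 18 h at 37 C to library compounds delivered in DMSO. Signal was luciferase luminescence developed with ONE-Glo at room temperature for 30 min.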

[17] = qHTS assay to identify small molecule agonists of the estrogen related receptor (ERR) signaling pathway from Tox21 library (AID 1224849; calls by dose curve; note: nearly all actives have a fitted effect of over 15% in size); conditions: ERR reporter cell line, ONE-Glo luciferase, 18 h
How it was run: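 Screening used an NTP-provided ERR luciferase cell line. Compounds in DMSO were added 6 h after seeding and left 18 h at 37 C before a 30 min ONE-Glo step and luminescence reading.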

[18] = qHTS RealTime-Glo MT Cell Viability Assay in HepG2 cells - 32 hour (AID 1224877); conditions: RealTime-Glo luminescence; series mostly up to 76.8 µM; note: nearly all actives have a fitted effect of over 55% in size
How it was run: as §1

[19] = qHTS assay to identify small molecule agonists of the hypoxia (HIF-1) signaling pathway - cell viability counter screen (AID 1224844; calls by dose curve; note: nearly all actives have a fitted effect of over 50% in size); conditions: HRE-bla ME-180 viability, CellTiter-Glo luminescence, 17 h; series mostly up to 76.8 µM
How it was run: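 Cells (HRE-bla ME-180, 2,000 per well) sat 5 hrs at 37C, got compound for 17 hrs, were read for CCF4-AM FRET, and were finally lysed with CellTiter-Glo for a 30 min room-temperature luminescence read.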

[20] = qHTS RealTime-Glo MT Cell Viability Assay in HEK293 cells - 40 hour (AID 1224874); conditions: RealTime-Glo luminescence; max response: stronger effect = lower value; note: nearly all actives have a fitted effect of over 50% in size
How it was run: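 Viable HEK293 cells reduce a cell-permeant prosubstrate; the product diffuses out and is consumed by NanoLuc in the medium to give light. Compounds went in after a 5 h incubation and plates were read over the treatment course.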

Thyrotropin receptor (Homo sapiens), sequence (P16473 whole entry, looked up): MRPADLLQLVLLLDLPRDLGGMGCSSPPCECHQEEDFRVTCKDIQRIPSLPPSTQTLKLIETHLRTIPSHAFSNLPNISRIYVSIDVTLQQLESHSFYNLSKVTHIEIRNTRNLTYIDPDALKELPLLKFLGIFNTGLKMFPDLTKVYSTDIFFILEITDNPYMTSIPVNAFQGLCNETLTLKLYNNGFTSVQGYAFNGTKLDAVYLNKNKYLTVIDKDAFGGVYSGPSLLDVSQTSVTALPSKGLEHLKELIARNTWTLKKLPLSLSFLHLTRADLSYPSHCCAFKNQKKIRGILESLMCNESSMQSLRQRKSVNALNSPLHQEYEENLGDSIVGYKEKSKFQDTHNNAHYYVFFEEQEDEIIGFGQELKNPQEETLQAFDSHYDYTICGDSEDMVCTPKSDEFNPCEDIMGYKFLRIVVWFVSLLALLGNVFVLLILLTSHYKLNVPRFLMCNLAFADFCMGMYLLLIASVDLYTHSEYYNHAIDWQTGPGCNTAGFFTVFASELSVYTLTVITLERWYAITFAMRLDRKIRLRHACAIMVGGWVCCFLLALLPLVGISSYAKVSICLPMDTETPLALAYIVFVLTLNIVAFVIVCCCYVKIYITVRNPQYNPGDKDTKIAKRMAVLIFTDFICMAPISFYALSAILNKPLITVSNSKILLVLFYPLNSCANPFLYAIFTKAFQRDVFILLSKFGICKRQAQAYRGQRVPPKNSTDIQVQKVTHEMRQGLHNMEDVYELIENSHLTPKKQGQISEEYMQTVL

Compound: Sc1ccccc1
- Potency [1]: inactive
- Potency [2]: inactive
- outcome [3]: inactive
- Potency [4]: inactive
- outcome [5]: inactive
- Potency [6]: inactive
- Potency [7]: inactive
- outcome [8]: inactive
- Potency [9]: inactive
- outcome [10]: inactive
- outcome [11]: inactive
- Potency [12]: inactive
- Potency [13]: inactive
- Potency [14]: inactive and 43.6 µM (active)
- Potency [15]: inactive and 43.6 µM (active)

Compound: O=[N+]([O-])c1ccc(Cl)c(Cl)c1
- Potency [1]: inactive
- outcome [3]: inactive
- Potency [4]: inactive
- Potency [16]: inactive
- activity change, positive = activation ([17]; at 92.4 µM (top of the series)): -0.469% (inactive) and -6.92% (inactive)
- outcome [5]: inactive
- Potency [6]: inactive
- Potency [7]: inactive
- outcome [8]: inactive
- Potency [9]: inactive
- outcome [10]: inactive
- outcome [11]: inactive
- Potency [13]: inactive
- outcome [18]: inactive
- Potency [14]: inactive
- Potency [15]: inactive

Compound: CC(=O)C1CCOC1=O (stereo not given)
- Potency [1]: inactive
- Potency [19]: inactive
- outcome [3]: inactive
- Potency [4]: inactive
- outcome [5]: inactive
- Potency [6]: inactive
- Potency [7]: inactive
- Potency [9]: inactive
- outcome [10]: inactive
- outcome [11]: inactive
- Potency [13]: inactive
- Potency [14]: inactive
- Potency [15]: inactive

Compound: CCOc1ccc(N)cc1
- Potency [1]: inactive
- Potency [2]: inactive
- outcome [3]: inactive
- Potency [4]: inactive
- activity change, positive = activation ([17]; at 92.4 µM (top of the series)): -23.9% (inactive) and -14.2% (inactive)
- outcome [5]: inactive
- Potency [6]: inactive
- Potency [7]: inactive
- Potency [9]: inactive
- outcome [10]: inactive
- outcome [11]: inactive
- Potency [12]: inactive
- Potency [13]: inactive
- Potency [14]: inactive
- Potency [15]: inactive

Compound: Clc1cnc(Oc2ccc(Oc3ncc(Cl)cc3Cl)cc2)c(Cl)c1
- Potency [1]: inactive
- Potency [19]: inactive
- Potency [4]: inactive
- outcome [5]: inactive
- Potency [6]: inactive
- Potency [7]: inactive
- Potency [9]: 24.5 µM (active)
- outcome [10]: inactive
- outcome [11]: inactive
- Potency [13]: inactive
- outcome [18]: inactive
- Potency [14]: inactive
- Potency [15]: inactive

Compound: O=C(O)c1cc(Oc2ccc(C(F)(F)F)cc2Cl)ccc1[N+](=O)[O-]
- Potency [1]: inactive
- outcome [3]: inactive
- Potency [4]: inactive
- Potency [16]: inactive
- activity change, positive = activation ([17]; at 42.5 µM (top of the series)): 9.01% (inactive)
- activity change, positive = activation ([17]; at 92.4 µM (top of the series)): -1% (inactive) and -14.6% (inactive) and -4.43% (inactive)
- outcome [5]: inactive
- Potency [6]: inactive
- Potency [7]: inactive
- outcome [8]: inactive
- Potency [9]: inactive
- outcome [10]: inactive
- outcome [11]: inactive
- max response [20]: 3.72% (inactive) [middle of 4 runs]
- Potency [13]: inactive
- outcome [18]: inactive
- Potency [14]: inactive
- Potency [15]: inactive

Compound: Cc1cccc(N)c1
- Potency [2]: inactive
- Potency [4]: inactive
- Potency [16]: inactive
- activity change, positive = activation ([17]; at 92.4 µM (top of the series)): 7.86% (inactive) and 1.47% (inactive) and 12% (inactive)
- outcome [5]: inactive
- Potency [6]: inactive
- Potency [7]: inactive
- Potency [9]: inactive
- outcome [10]: inactive
- outcome [11]: inactive
- Potency [12]: inactive
- Potency [13]: inactive
- outcome [18]: inactive
- Potency [14]: inactive
- Potency [15]: inactive
